In PubChem BioAssay (Tox21):
Where “and” joins values, the source holds several entries; their conditions need not be identical. Equal entries are not always repeated. Inconclusive results are not listed. More than one record can exist for a structure, and the calls need not agree. Calls of active or inactive are those of the source. Unless noted, calls come from the whole dose curve; as a rule, active = well fitted curve in the direction sought with a large enough effect in the repeat runs; inconclusive = weak or mixed curves; inactive = no such curve, though single readings can be large; an effect the other way counts as inactive or inconclusive.

Assays:
[1] = qHTS assay to test for compound auto fluorescence at 535 nm (green) in HEK293 cells (AID 720680)
[2] = qHTS assay to test for compound auto fluorescence at 460 nm (blue) in HEK293 cell free culture (AID 720681)
In short: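 Compounds were added to cell-free DMEM with 10% FBS and fluorescence read directly. The blue channel used 405 nm excitation and 460 nm emission, with triamterene as the reference fluorophore.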

[3] = qHTS assay to test for compound auto fluorescence at 535 nm (green) in HEK293 cell free culture (AID 720682)
In short: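 Green-channel intensity (Ex/Em 485/535 nm) was recorded from compound-treated wells containing only DMEM with 10% FBS. Fluorescein provided the equivalency standard.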

[4] = qHTS assay to test for compound auto fluorescence at 590 nm (red) in HEK293 cell free culture (AID 720683)
In short: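 Cell-free wells of DMEM with 10% FBS received compound, and intrinsic fluorescence was read at excitation/emission 540/590 nm. Values expressed as equivalence to Rose Bengal sodium.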

[5] = qHTS assay to test for compound auto fluorescence at 590 nm (red) in HepG2 cell free culture (AID 720684)
In short: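 Auto fluorescence equivalency versus Rose Bengal sodium, red channel Ex/Em 540/590 nm; compounds in cell-free MEM/10% FBS; DMSO vehicle control.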

[6] = qHTS assay to test for compound auto fluorescence at 535 nm (green) in HepG2 cell free culture (AID 720686)
[7] = qHTS assay to test for compound auto fluorescence at 460 nm (blue) in HepG2 cells (AID 720687)
In short: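 HepG2 cells in MEM with 10% FBS, attached overnight at 37 C, were exposed to compound or DMSO for 1 hr at 37 C, 5% CO2. Blue fluorescence was read at 405/460 nm, with triamterene as reference fluorophore.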

[8] = target: Glucocorticoid receptor (Homo sapiens) (UniProt P04150); assay: qHTS assay to identify small molecule agonists of the glucocorticoid receptor (GR) signaling pathway (AID 720691; active = well fitted activation curve with a large enough effect in the signal ratio in the repeat runs, not every such curve was filed as active; the % refers to the signal ratio); details: GR-bla HeLa, beta-lactamase reporter ratio, 18 h; activation: at 62.4 µM (top of the series)
Sequence of Glucocorticoid receptor (Homo sapiens) (P04150 whole entry, looked up): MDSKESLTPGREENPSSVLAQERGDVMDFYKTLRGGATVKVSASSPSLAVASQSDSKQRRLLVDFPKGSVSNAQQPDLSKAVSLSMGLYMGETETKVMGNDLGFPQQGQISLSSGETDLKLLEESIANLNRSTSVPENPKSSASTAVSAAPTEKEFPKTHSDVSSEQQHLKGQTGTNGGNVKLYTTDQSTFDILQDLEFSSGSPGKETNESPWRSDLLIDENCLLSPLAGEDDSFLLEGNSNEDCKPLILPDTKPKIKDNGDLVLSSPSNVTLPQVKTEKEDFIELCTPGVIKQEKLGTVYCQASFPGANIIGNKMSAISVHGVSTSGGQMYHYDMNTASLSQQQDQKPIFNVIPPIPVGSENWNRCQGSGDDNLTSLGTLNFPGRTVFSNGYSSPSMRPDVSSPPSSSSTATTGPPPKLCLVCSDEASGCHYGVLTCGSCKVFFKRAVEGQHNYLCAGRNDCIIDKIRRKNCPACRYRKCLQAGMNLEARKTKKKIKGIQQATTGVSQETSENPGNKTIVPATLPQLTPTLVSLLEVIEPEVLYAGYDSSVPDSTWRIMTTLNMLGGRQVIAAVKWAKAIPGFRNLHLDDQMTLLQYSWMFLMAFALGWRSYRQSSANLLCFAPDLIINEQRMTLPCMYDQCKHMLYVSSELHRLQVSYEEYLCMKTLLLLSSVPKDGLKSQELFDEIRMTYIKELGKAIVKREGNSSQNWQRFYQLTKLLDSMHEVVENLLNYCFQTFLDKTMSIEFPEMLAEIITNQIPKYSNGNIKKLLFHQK
In short: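 Measures GR pathway activation through a GRE-beta-lactamase reporter stably integrated in HeLa cells, with 18 h compound treatment at 37 C and fluorescence detection using a FRET substrate.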

[9] = target: Glucocorticoid receptor (Homo sapiens) (UniProt P04150); assay: qHTS assay to identify small molecule antagonists of the glucocorticoid receptor (GR) signaling pathway (AID 720692; active = well fitted inhibition curve with a large enough effect in the signal ratio in the repeat runs, not every such curve was filed as active; the % refers to the signal ratio)
In short: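 Tox21 10K library screened in concentration-response for blockade of dexamethasone (5 nM final)-induced GRE-bla reporter activity in HeLa cells; 18 h treatment, fluorescence read.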

[10] = qHTS assay to identify small molecule antagonists of the glucocorticoid receptor (GR) signaling pathway - cell viability counter screen (AID 720693); note: nearly all actives have a fitted effect of over 55% in size; note: potency is the fitted concentration of half-maximal effect
[11] = qHTS assay for identifying genotoxic compounds that show differential cytotoxicity against isogenic chicken DT40 cell lines with known DNA damage response pathways - Rev3 mutant cell line (AID 743014); note: nearly all actives have a fitted effect of over 55% in size; note: potency is the fitted concentration of half-maximal effect
[12] = qHTS assay for identifying genotoxic compounds that show differential cytotoxicity against isogenic chicken DT40 cell lines with known DNA damage response pathways - Rad54/Ku70 mutant cell line (AID 743015); note: nearly all actives have a fitted effect of over 60% in size; note: potency is the fitted concentration of half-maximal effect
[13] = qHTS assay to identify small molecule antagonists of the androgen receptor (AR) signaling pathway - cell viability counter screen (AID 743033; note: nearly all actives have a fitted effect of over 45% in size)
[14] = target: Androgen receptor (Homo sapiens) (UniProt P10275); assay: qHTS assay to identify small molecule antagonists of the androgen receptor (AR) signaling pathway (AID 743035; active = well fitted inhibition curve with a large enough effect in the signal ratio in the repeat runs, not every such curve was filed as active; the % refers to the signal ratio)
Sequence of Androgen receptor (Homo sapiens) (P10275 whole entry, looked up): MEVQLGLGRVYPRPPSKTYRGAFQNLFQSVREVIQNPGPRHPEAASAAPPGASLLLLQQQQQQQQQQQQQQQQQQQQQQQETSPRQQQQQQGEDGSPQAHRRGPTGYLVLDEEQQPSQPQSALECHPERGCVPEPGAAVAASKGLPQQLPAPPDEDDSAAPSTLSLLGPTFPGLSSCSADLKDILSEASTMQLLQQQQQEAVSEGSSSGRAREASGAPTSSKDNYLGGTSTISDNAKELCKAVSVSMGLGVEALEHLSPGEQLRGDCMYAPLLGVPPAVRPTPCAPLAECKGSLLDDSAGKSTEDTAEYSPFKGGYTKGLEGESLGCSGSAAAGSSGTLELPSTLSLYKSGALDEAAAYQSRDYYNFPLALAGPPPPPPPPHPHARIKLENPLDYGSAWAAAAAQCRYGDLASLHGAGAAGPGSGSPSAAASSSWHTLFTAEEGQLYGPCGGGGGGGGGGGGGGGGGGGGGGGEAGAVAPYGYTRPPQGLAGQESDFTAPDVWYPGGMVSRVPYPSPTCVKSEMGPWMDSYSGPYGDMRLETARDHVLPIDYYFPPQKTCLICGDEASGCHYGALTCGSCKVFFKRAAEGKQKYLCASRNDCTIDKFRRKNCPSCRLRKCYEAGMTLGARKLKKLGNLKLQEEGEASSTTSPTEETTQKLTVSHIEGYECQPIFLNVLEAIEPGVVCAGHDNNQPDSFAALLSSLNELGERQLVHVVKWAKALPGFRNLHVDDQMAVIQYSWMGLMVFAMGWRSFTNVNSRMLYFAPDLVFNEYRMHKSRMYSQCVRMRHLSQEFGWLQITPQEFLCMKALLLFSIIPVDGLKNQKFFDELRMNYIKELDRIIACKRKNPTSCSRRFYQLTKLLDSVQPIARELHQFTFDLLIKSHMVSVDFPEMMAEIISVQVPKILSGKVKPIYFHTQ
In short: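 R1881 agonist challenge of a HEK293 UAS-beta-lactamase AR reporter line in the presence of compound (16 h, 37C); signal taken as FRET fluorescence after 2 h with LiveBLAzer B/G substrate at room temperature.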

[15] = target: Androgen receptor (Homo sapiens) (UniProt P10275); assay: qHTS assay to identify small molecule agonists of the androgen receptor (AR) signaling pathway (AID 743036; active = well fitted activation curve with a large enough effect in the signal ratio in the repeat runs, with a control signal flat, not every such curve was filed as active; the % refers to the signal ratio)
In short: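 Cell-based FRET reporter assay: HEK293 line with a UAS-beta-lactamase construct, compounds added in DMSO, 16 h exposure at 37C, then 2 h substrate step at room temperature and fluorescence intensity read.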

[16] = target: Androgen receptor (Homo sapiens) (UniProt P10275); assay: qHTS assay to identify small molecule agonists of the androgen receptor (AR) signaling pathway using the MDA cell line (AID 743040; note: nearly all actives have a fitted effect of over 20% in size)
In short: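 Testing was done with the MDA-kb2 AR-luc line, a human breast carcinoma stably transfected with MMTV-luciferase containing AR and GR response elements. Cells were exposed 16 h at 37C before ONE-Glo luminescence detection.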

[17] = qHTS assay to identify small molecule antagonists of the androgen receptor (AR) signaling pathway using the MDA cell line - cell viability counter screen (AID 743041; note: nearly all actives have a fitted effect of over 45% in size; note: potency is the fitted concentration of half-maximal effect)
In short: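 Compound exposure lasted 16 h at 37C in MDA-kb2 AR-luc cells stimulated with R1881. Protease-based CellTiter-Fluor reagent was applied for the final 30 min and fluorescence measured.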

[18] = target: Androgen receptor (Homo sapiens) (UniProt P10275); assay: qHTS assay to identify small molecule antagonists of the androgen receptor (AR) signaling pathway using the MDA cell line (AID 743042; note: nearly all actives have a fitted effect of over 55% in size; note: potency is the fitted concentration of half-maximal effect)
In short: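 MDA-kb2 breast carcinoma cells carrying MMTV-luciferase (AR/GR responsive) were co-treated with compounds and the agonist R1881 for 16 h at 37C. Inhibition read as ONE-Glo luminescence; CellTiter-Fluor fluorescence measured in parallel for cytotoxicity.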

[19] = qHTS assay to test for compound auto fluorescence at 460 nm (blue) in HepG2 cell free culture (AID 720685)
In short: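 Cell-free plates of MEM plus 10% FBS received 23 nL compound or DMSO vehicle; blue-channel (405/460 nm) intensity scored against triamterene as reference fluorophore.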

[20] = qHTS assay for identifying genotoxic compounds that show differential cytotoxicity against isogenic chicken DT40 cell lines with known DNA damage response pathways - wild type cell line (AID 743012); note: nearly all actives have a fitted effect of over 60% in size; note: potency is the fitted concentration of half-maximal effect
In short: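 Endpoint: CellTiter-Glo luminescence, 30 min RT. Cells: wild type DT40, 300/well. Exposure: compounds in DMSO, 40 h, 37 C/5% CO2, after ~0.5 h pre-incubation.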

Measured: Potency

COc1ccc(/C=C/C(=O)O)cc1
not listed: [19] | [20]
inactive: all other assays above

CC(C)C[C@@H](NC(=O)[C@@H](O)[C@H](N)Cc1ccccc1)C(=O)O
not listed: [6] | [8] | [9] | [11] | [14] | [15] | [16] | [18]
inactive: all other assays above

CC(C)=CCC/C(C)=C/CC/C(C)=C/CC/C=C(\C)CC/C=C(\C)CCC=C(C)C
not listed: [14] | [15] | [16] | [18] | [19]
inactive: all other assays above

NC[C@H]1O[C@H](O[C@H]2[C@H](O)[C@@H](O[C@H]3O[C@H](CO)[C@@H](O)[C@H](N)[C@H]3O)[C@H](N)C[C@@H]2N)[C@H](N)C[C@@H]1O
inactive: [1] | [2] | [3] | [4] | [5] | [19] | [7] | [20] | [11] | [12] | [13]

CCc1ncnc2cc(OC)c(OC)cc12
not listed: [6] | [7] | [15]
inactive: all other assays above

Nc1nc(NC2CC2)c2ncn([C@@H]3C=C[C@@H](CO)C3)c2n1
not listed: [10] | [11] | [14] | [15] | [16] | [18] | [19]
inactive: all other assays above

CC1CCCCN1CCCOC(=O)c1ccccc1 (centres undefined)
inactive: [1] | [2] | [3] | [4] | [5] | [19] | [7] | [8] | [9] | [13] | [17]

C[Se]CC[C@H](N)C(=O)O
not listed: [6] | [11] | [13] | [14] | [15] | [16] | [18]
inactive: all other assays above

CC[C@H]1OC(=O)[C@H](C)C(=O)[C@H](C)[C@@H](O[C@@H]2O[C@H](C)C[C@H](N(C)C)[C@H]2O)[C@](C)(OC)C[C@@H](C)C(=O)[C@H](C)[C@H]2N(CCCCn3cnc(-c4cccnc4)c3)C(=O)O[C@]12C
5.96 µM (active) and inactive: [11]
active: [20] 4.22 µM | [12] 6.68 µM
not listed: [14] | [15] | [16] | [17] | [18] | [19]
inactive: all other assays above

CN(C)CCC(O)(c1ccccc1)c1ccccc1Cl (centres undefined)
inactive: [1] | [2] | [3] | [4] | [5] | [19] | [7] | [8] | [9] | [13] | [17]

COc1cc([C@@H]2c3cc4c(cc3[C@@H](O[C@@H]3O[C@@H]5CO[C@@H](C)O[C@H]5[C@H](O)[C@H]3O)[C@H]3COC(=O)[C@H]23)OCO4)cc(OC)c1O
active: [20] 531 nM and 340 nM | [11] 473 nM and 107 nM | [12] 53.1 nM and 15.2 nM
inactive: [1] | [2] | [3] | [4] | [5] | [19] | [7] | [10] | [17]

CC(C)c1ncc([N+](=O)[O-])n1C
not listed: [13] | [15] | [19]
inactive: all other assays above

C[C@]12O[C@H](C[C@]1(O)CO)n1c3ccccc3c3c4c(c5c6ccccc6n2c5c31)CNC4=O
active: [10] 3.01 µM | [11] 376 nM | [12] 0.376 µM | [17] 11.9 µM | [18] 2.98 µM
inactive: [1] | [2] | [3] | [4] | [5] | [19] | [7] | [16]

O=C[C@H](O)[C@@H](O)[C@@H](O)[C@H](O)CO
not listed: [6] | [14] | [15] | [16] | [18] | [20]
inactive: all other assays above

C[C@@H]1O[C@@H](OC[C@H]2O[C@@H](Oc3c(-c4ccc(OCCO)c(OCCO)c4)oc4cc(OCCO)cc(O)c4c3=O)[C@H](O)[C@@H](O)[C@@H]2O)[C@H](O)[C@H](O)[C@H]1O
not listed: [6] | [10] | [11]
inactive: all other assays above

CCCCCCCCCCCCCCCCCCOCC(COP(=O)([O-])OCC[N+](C)(C)C)OC (centres undefined)
inactive: [1] | [2] | [3] | [4] | [5] | [19] | [7] | [8] | [10] | [11] | [13]
